Screens deposited in PubChem by National Center for Advancing Translational Sciences (NCATS).
A selection: hits, their analogues and other compounds. The true share with any hit is near 3.2%.
TR SRC2 fluor cs: Texas Red fluorescence interference in TRb-SRC2 counter-screen. hit rate 0.29% among 280,000. TRb/SRC2 Texas Red total fluorescence interference. Potency, µM (doses to about 106 µM), without a hit: top-dose fluorescence change, negative = quenching; active = well fitted curve in either direction with a large enough effect; inconclusive = small, poorly fitted or top-dose-only effect
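Human TRb ligand-binding domain at 0.6 uM with 20 nM Texas Red SRC2 peptide in Tris buffer containing 1 uM T3 and 5% DMSO, incubated with compound 5 h at ambient temperature. Total fluorescence (555/632 nm) calculated as parallel + 2 × perpendicular.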
Tau ThT inhib: inhibitors of human tau fibril formation, thioflavin T binding; P10636; recombinant tau K18 P301L, heparin-induced fibrillization, ThT fluorescence; Potency, µM (highest dose often 57.4 µM), without a hit: at the top dose activity, negative = inhibition, most hits filed as inhibitors; hit rate 2.1% among 270,000; note: nearly all actives have a fitted effect of over 55% in size
Target sequence (P10636 561-689 P618L limits assumed): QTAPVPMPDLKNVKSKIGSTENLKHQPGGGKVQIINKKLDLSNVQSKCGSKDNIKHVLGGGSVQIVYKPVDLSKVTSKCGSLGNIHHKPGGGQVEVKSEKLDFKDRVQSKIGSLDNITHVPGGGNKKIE
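Heparin-induced fibrillization of the P301L-mutant K18 repeat-domain fragment of human tau was followed by ThT binding in quantitative high-throughput format.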
Tau fibril FP: blocks human tau fibril formation measured by polarization; AID 1468; Potency, µM (top dose mostly 57.7 µM), without a hit: at the highest dose activity, negative = inhibition, hits mostly inhibitors; hit rate 0.39% among 280,000; K18 P301L tau heparin fibrillization, Alexa594 FP, 6 h; P10636; note: nearly all actives have a fitted effect of over 55% in size
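Human K18 P301L fragment (15 uM unlabeled plus 0.24 uM Alexa 594-labeled) in 100 mM sodium acetate pH 7 with compound, aggregation induced by 20 uM heparin for 6 hr at 37 C. ThT (30 uM) added for 1 hr, then Alexa 594 FP read.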
RGS12 GoLoco inh: RGS12 GoLoco-Gai1 interaction inhibition. hit rate 0.44% among 230,000. P63096. Potency, µM (series often up to 61.6 µM), for inactives: top-dose activity, negative = inhibition, usual class: inhibitors. Gai1:RGS12 GoLoco peptide FP, rhodamine, 10 min; active = well fitted inhibition curve with a large enough effect, not every such curve was filed as active; inactive = no such curve, though single readings can be large or run the other way; note: nearly all actives have a fitted effect of over 30% in size
TRb-SRC2 inh: TRbeta-SRC2 interaction inhibition | Potency, µM (top dose mostly 106 µM), inactives show at the highest dose activity change, negative = inhibition, hits mostly inhibitors | hit rate 0.065% among 280,000 | P10828 | TRbeta-SRC2 peptide binding, fluorescence polarization; receptor liganded with 1 µM T3 | AID 1469;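 note: plate controls were bound peptide for no effect and peptide without receptor for full effect; nearly all actives have a fitted effect of over 50% in size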
Target sequence (P10828 whole entry, looked up): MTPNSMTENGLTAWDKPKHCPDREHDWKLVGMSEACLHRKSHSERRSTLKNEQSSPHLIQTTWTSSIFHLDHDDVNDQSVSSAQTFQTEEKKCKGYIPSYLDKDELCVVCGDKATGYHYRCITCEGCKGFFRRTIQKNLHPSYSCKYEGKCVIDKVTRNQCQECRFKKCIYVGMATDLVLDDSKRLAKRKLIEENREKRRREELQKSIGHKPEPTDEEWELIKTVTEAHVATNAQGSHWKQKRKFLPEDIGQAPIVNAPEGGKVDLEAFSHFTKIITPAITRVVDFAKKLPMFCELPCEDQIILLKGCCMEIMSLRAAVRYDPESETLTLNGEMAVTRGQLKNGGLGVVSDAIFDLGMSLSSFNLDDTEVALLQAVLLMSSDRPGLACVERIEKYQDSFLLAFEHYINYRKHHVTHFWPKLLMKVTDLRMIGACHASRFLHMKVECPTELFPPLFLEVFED
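Binding of a 20-amino-acid Texas Red SRC2 peptide (20 nM) to TRb ligand-binding domain (0.6 uM) with agonist T3 at 1 uM was followed by fluorescence polarization after a 5 hr room-temperature incubation.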
Tau fluor cs: counter-screen for tau fibril formation inhibitors | tau K18 P301L Alexa594 fluorescence, heparin fibrillization | Potency, µM (highest dose often 57.7 µM), without a hit: at the top dose activity change, negative = decrease | hit rate 0.93% among 280,000; note: nearly all actives have a fitted effect of over 55% in size
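Human tau K18 P301L (15 uM unlabeled, 0.24 uM Alexa 594-labeled) in 100 mM sodium acetate pH 7 with 20 uM heparin, 6 hr at 37 C. ThT 30 uM added, 1 hr ambient; Alexa 594 FP and total fluorescence read at 555/632 nm.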
Starred values were filed as active, the others as inactive; u = inconclusive; x = no result shown; ! = not confirmed by another sample; [ ] = another dose, or the depositor's remark. Unless noted, calls come from the whole dose curve; as a rule, active = well fitted curve in the direction sought with a large enough effect; inconclusive = small, poorly fitted or top-dose-only effect, or another doubt; inactive = no such curve, though single readings can be large; an effect the other way counts as inactive or inconclusive. Unless noted, % is set by controls: 0 for no effect and ±100 for the full control effect; potency is the fitted concentration of half-maximal effect.

SMILES	TR SRC2 fluor cs	Tau ThT inhib	Tau fibril FP	RGS12 GoLoco inh	TRb-SRC2 inh	Tau fluor cs
CC1=CN2C(=N)/C(=C/c3ccc([N+](=O)[O-])o3)C(=O)N=C2S1	45µM*[fluorescent]	13µM*	u	94%	-7%	u
Cc1cc(Nc2ccccc2)nc(NCc2ccccc2)n1	-4%	-10%	u	6%	1%	18µM*[quencher]
CC(=O)c1cccc(Nc2nc(-c3ccccc3Cl)nc3ccccc23)c1	-14%	-6%	u	x	11%	u
O=C1C(Cl)=C(NC2CCc3ccccc32)C(=O)c2ncccc21 (stereo not drawn)	-13%	13µM*	u	-7%	u	u
CCOc1ccc(NC(=S)NNc2ccnc3cc(Cl)ccc23)cc1	-1%	13µM*	-4%	-2%	-7%	u
COC(=O)C1=C(C)NC(C)=C(C(=O)NCCCN2CCC(c3ccccc3)(c3ccccc3)CC2)C1c1ccc([N+](=O)[O-])cc1 (stereo not drawn)	-3%	x	x	x	8%	x
Cc1ccc(NC(=O)c2cnccn2)cc1S(=O)(=O)N(C)C	-2%	-3%	-14%	0%	4%	1%
O=C(CNC(=O)C(c1ccccc1)c1ccccc1)N/N=C/c1ccc(O)cc1O	1%	u	6%	4%	-1%	u
COc1ccc2nc(Nc3sc4c(c3C(N)=O)CCCC4)sc2c1	u	7.1µM*	2%	198%	-6%	u
CC(C)N(C)CCOC(=O)/C=C/c1ccccc1	-1%[53 µM]	3%	-4%	-10%	11%[53 µM]	6%
COC(=O)CCC(=O)OC1(C)C(=O)C2=CN(CC3CC3)C(c3ccc(OC)cc3)=CC2=C(Br)C1=O (stereo not drawn)	-3%[11.2 µM]	11µM*!	u	23%[14.2 µM]	4%[11.2 µM]	-4%[11.6 µM]
CSCC[C@@H]1NC(=O)[C@@H](NC(=O)[C@H](CCCNC(=N)N)NC(=O)[C@H](CC(C)C)NC(=O)[C@H](CCSC)NC(=O)[C@H](CC(=O)O)NC(=O)[C@H](Cc2ccccc2)NC(=O)[C@@H](N)CC(=O)O)CSSC[C@@H](C(=O)N[C@@H](Cc2c[nH]c3ccccc23)C(=O)N[C@@H](CCC(N)=O)C(=O)N[C@@H](Cc2ccc(O)cc2)C(=O)O)NC(=O)[C@@H]2CCCN2C(=O)[C@H](CCCNC(=N)N)NC(=O)[C@H](Cc2ccccc2)NC(=O)[C@H](C(C)C)NC(=O)[C@H](CCCNC(=N)N)NC(=O)CNC(=O)[C@H](CC(C)C)NC1=O	x	x	x	x	-14%	x
Cc1ccc(NCC(=O)N=Nc2c(O)[nH]c3ccc([N+](=O)[O-])cc23)cc1	u	16µM*	3%	3%	-14%	25µM*[quencher]
COc1ccc(Nc2c3c(nc4ccc(NC(=O)c5ccc(F)cc5)cc24)CCCC3)cc1OC	-1%	16µM*	8%	x	-3%	u
O=C(Nc1ccc(N2CCOCC2)cc1)C1CC(=O)N(c2ccccc2)C1 (stereo not drawn)	0%	4.5µM*	6%[2.34 µM]	11%	-3%	7%
CCOc1ccc(NC(=S)NCc2ccc3[nH]c(C)cc3c2)cc1	-1%	u	u	1%	-1%	20µM*[quencher]
COc1ccc(CNC(=O)c2cc3oc4ccccc4c3n2C)cc1OC	5%	-17%	4%	x	5%	-30%
O=C(N/N=C/c1cc(Cl)cc([N+](=O)[O-])c1O)c1ccccc1NS(=O)(=O)c1cccs1	-5%	11µM*	9%	77%	-1%	-28%
Nc1ccc2ncccc2c1	-7%	16µM*	u	68%	-4%	-21%
Oc1ccc(/C=N/N=C(c2ccccc2)c2ccccc2)c(O)c1O	-13%	8.9µM*	u	5%	2%	13µM*[quencher]
COc1ccc(S(=O)(=O)c2cn(CC(=O)Nc3cc(C)ccc3C)c3ccccc3c2=O)cc1	0%	6%	-5%	x	2%	-6%
CN(C)S(=O)(=O)c1cccc(NC(=S)N/N=C/c2ccc(O)c(O)c2O)c1	-6%	3.2µM*	7.1µM*	-16%	3%	13µM*[quencher]
CSc1nc2ccc(NS(=O)(=O)c3c(Cl)cccc3Cl)cc2s1	-2%	u	-3%	30%	-12%	10µM*[quencher]
O=c1c(-c2ccc(Cl)cc2)nc2cnc(N3CCNCC3)nc2n1Cc1ccc(F)cc1	x	x	x	7%	x	x
COc1cc2oc(=O)cc(-c3ccc(-c4ccc(O)cc4)cc3)c2c(OC)c1OC	1%	u	u	-19%	5%	10µM*[quencher]
SMILES	TR SRC2 fluor cs	Tau ThT inhib	Tau fibril FP	RGS12 GoLoco inh	TRb-SRC2 inh	Tau fluor cs
COC(=O)N=Nc1c(O)[nH]c2ccc(Br)cc12	0%	u	5%	11%	-4%	-2%
C=C(CCC12O[C@H](C(=O)O)[C@@](O)(C(=O)O)[C@](C(=O)O)(O1)[C@H](OC(=O)/C=C/[C@@H](C)C[C@@H](C)CC)[C@H]2O)[C@@H](OC(C)=O)[C@H](C)Cc1ccccc1	1%	u	10%	-2%	-3%	-3%
Cc1cccc(C(=O)n2nc(-c3cccnc3)nc2NCc2ccccc2)c1	0.0089µM*[quencher]	u	-2%	x	-15%	u
O=C(N/N=C\c1ccc(Sc2ccccn2)o1)c1cccc(F)c1	0%	-2%	-9%	-4%	-4%	-12%
O=C(Nc1cccc(Cl)c1)Nc1sccc1-c1nc2ccccc2s1	6%	u	u	44%	6%	14µM*[quencher]
C/C(=N\Nc1nc(-c2ccc(C)cc2)nc2ccccc12)c1ccc([N+](=O)[O-])cc1	1%	-5%	1%	-1%	2%	-8%
O=c1oc2ccccc2cc1-c1nc2ccccc2o1	-7%	u	2%	7%	8%	-7%
O=C(Oc1ccc([N+](=O)[O-])cc1)c1cccnc1	-4%	u	8%	-3%	-3%	-14%
O=C1CCCC(O)=C1N=Nc1ccc(C(=O)O)cc1	18%	u	-9%	-15%	u	-25%
COc1ccc(C2(Nc3cccc(C(=O)O)c3C)C(=O)c3ccccc3C2=O)cc1	-3%	2%	-1%	x	-1%	1%
Cc1nn(-c2ccccc2)c2c1C1(C(=O)N3c4c(cccc41)C(C)CC3(C)C)C(C#N)=C(N)O2 (stereo not drawn)	-3%	u	u	-7%	15%	u
Cc1ccc(-n2nc(-c3ccc(OC(F)(F)F)cc3)cc2N)cc1C	-4%	u	9%	-2%	-1%	11µM*[quencher]
O=C1CC(c2ccco2)CC(O)=C1C=Nc1cc(Cl)ccc1O (stereo not drawn)	-21%	u	-3%	14%	1%	-28%
CC(=O)Nc1ccc2ccccc2c1	-6%	-5%	0%	-4%	-6%	-5%
c1ccc(-c2csc(Nc3ccc4c(c3)OCCO4)n2)cc1	-3%	13µM*	-6%	2%	-9%	14µM*[quencher]
O=c1c2ccccc2sn1-c1ccc(S(=O)(=O)N2CCCC2)cc1	x	11µM*	u	0.16µM*	x	-16%
O=C(NCCSc1c(-c2ccc(Br)cc2)[nH]c2ccccc12)c1ccc(S(=O)(=O)N2CCOCC2)cc1	0%	-4%	-14%	x	-2%	4.5µM*[quencher]
C/C(=N\Nc1ccc([N+](=O)[O-])cc1)c1ccc(O)cc1	-9%	3.2µM*	13%	15%	-4%	u
